# Measured values: publication PMC7862700, “An all-to-all approach to the identification of sequence-specific readers for epigenetic DNA modifications on cytosine”
# What was measured:
# Experiment in all cases: DAPPL (digital affinity profiling via proximity ligation, sequencing); 10 mM Tris-HCl pH 7.5, 50 mM NaCl, 1 mM DTT, 4% glycerol, room temperature, 30 min; GST-TFs on glutathione beads, 16-mer random dsDNA library, 0.1% formaldehyde crosslink after washing; high values mean tight binding
# [1] = target: T1, FEV (Homo sapiens, UniProt Q99581 1-238); conditions: protein: recombinant; tags: N-terminal GST; dsDNA, one strand shown
# T1 sequence: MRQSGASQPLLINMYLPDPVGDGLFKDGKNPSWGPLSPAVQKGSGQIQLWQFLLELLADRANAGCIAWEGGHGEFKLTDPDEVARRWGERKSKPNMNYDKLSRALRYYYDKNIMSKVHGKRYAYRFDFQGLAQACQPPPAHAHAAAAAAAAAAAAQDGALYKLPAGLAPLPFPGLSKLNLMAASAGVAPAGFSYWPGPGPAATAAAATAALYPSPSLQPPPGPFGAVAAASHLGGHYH
# Method in brief: (§1)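 The binding signal reported is, for every hexamer, its read frequency for a factor over its read frequency for the tag-only sample. Reads came from pools of yeast-expressed, GST-fused human transcription factors on glutathione beads, barcoded with DNA and mixed with that sample, which were incubated with 200 nmole of a random double-stranded 16-mer DNA library in Tris/NaCl/DTT/glycerol buffer at room temperature for 30 min. After washing, the pools were crosslinked with 0.1% formaldehyde, proximity-ligated with BsaI/T4 ligase for 1 h at 37 °C, PCR-amplified and sequenced on an Illumina NextSeq500.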
# [2] = target: ETV5 (Homo sapiens, UniProt P41161 1-510); conditions: protein: recombinant; tags: N-terminal GST; dsDNA, one strand shown
# Method in brief: as §1
# [3] = target: HSF1 (Homo sapiens, UniProt Q00613 1-529); conditions: protein: recombinant; tags: N-terminal GST; chain copies: 3; dsDNA, one strand shown
# Method in brief: as §1
# [4] = target: T2, SPIC (Homo sapiens, UniProt Q8N5J4 1-248); conditions: protein: recombinant; tags: N-terminal GST; dsDNA, one strand shown
# T2 sequence: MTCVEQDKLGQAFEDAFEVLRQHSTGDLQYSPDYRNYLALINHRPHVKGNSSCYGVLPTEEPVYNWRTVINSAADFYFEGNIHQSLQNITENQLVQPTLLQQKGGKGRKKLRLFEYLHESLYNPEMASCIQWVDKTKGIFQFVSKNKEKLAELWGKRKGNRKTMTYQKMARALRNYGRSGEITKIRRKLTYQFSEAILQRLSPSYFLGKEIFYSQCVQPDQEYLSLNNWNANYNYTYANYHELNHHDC
# Method in brief: as §1
# [5] = target: ELF4 (Homo sapiens, UniProt Q99607 1-663); conditions: protein: recombinant; tags: N-terminal GST; dsDNA, one strand shown
# Method in brief: as §1
# [6] = target: T3, ELK4 (Homo sapiens, UniProt P28324-2 1-405); conditions: protein: recombinant; tags: N-terminal GST; dsDNA, one strand shown
# T3 sequence: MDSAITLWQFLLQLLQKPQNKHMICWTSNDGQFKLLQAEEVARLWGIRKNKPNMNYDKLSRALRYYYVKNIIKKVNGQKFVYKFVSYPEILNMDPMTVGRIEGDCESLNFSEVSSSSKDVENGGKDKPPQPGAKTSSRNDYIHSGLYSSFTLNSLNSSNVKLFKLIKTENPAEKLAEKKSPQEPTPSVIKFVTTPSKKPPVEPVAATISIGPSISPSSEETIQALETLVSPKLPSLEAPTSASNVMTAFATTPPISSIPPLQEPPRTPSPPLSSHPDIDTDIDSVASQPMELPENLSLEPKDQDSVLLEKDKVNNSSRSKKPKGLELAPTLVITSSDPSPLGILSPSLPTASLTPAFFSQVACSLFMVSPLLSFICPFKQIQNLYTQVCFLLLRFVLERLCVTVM
# Method in brief: as §1
# [7] = target: T4, ETV2 (Homo sapiens, UniProt O00321 1-342); conditions: protein: recombinant; tags: N-terminal GST; dsDNA, one strand shown
# T4 sequence: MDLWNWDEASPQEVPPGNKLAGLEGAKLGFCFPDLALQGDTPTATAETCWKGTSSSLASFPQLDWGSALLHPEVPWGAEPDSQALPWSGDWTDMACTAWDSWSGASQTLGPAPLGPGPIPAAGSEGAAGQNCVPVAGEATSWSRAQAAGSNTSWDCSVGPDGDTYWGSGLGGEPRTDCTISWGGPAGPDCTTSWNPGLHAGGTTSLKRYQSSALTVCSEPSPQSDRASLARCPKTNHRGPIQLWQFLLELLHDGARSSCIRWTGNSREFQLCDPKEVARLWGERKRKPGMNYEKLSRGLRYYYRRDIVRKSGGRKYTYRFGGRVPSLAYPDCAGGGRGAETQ
# Method in brief: as §1
# [8] = target: T5, ELF3 (Homo sapiens, UniProt P78545 1-371); conditions: protein: recombinant; tags: N-terminal GST; dsDNA, one strand shown
# T5 sequence: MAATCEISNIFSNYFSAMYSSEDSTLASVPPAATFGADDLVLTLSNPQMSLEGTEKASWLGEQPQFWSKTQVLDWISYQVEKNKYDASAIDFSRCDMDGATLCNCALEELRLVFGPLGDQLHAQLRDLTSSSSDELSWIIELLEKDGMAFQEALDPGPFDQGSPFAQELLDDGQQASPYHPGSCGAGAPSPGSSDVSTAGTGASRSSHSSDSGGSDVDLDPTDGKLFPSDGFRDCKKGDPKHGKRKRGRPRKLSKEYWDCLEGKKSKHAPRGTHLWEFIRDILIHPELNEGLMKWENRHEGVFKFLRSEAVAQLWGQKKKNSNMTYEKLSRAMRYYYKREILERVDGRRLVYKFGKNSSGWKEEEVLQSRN
# Method in brief: as §1
# [9] = target: CRX (Homo sapiens, UniProt O43186 1-299); conditions: protein: recombinant; tags: N-terminal GST; dsDNA, one strand shown
# Method in brief: as §1
# [10] = target: ETV1 (Homo sapiens, UniProt P50549 1-477); conditions: protein: recombinant; tags: N-terminal GST; dsDNA, one strand shown
# Method in brief: as §1
# [11] = target: T6, ERF (Homo sapiens, UniProt P50548 1-548); conditions: protein: recombinant; tags: N-terminal GST; dsDNA, one strand shown
# T6 sequence: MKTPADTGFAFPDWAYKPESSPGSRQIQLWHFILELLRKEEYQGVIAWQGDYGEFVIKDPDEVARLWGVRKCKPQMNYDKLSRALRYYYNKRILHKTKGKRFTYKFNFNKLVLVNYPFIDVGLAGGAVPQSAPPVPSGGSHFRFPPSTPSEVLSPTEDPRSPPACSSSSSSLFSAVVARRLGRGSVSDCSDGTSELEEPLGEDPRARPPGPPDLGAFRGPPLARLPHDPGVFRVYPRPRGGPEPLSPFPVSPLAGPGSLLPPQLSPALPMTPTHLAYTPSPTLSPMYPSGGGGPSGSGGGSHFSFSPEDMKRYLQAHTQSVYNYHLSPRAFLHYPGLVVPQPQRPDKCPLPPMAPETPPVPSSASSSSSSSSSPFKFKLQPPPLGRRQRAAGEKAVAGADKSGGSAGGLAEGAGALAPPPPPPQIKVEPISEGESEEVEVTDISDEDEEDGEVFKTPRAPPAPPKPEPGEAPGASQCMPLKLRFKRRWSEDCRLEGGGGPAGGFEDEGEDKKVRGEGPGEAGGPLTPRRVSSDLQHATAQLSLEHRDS
# Method in brief: as §1
# [12] = target: T7, ETV3L (Homo sapiens, UniProt Q6ZN32 1-361); conditions: protein: recombinant; tags: N-terminal GST; dsDNA, one strand shown
# T7 sequence: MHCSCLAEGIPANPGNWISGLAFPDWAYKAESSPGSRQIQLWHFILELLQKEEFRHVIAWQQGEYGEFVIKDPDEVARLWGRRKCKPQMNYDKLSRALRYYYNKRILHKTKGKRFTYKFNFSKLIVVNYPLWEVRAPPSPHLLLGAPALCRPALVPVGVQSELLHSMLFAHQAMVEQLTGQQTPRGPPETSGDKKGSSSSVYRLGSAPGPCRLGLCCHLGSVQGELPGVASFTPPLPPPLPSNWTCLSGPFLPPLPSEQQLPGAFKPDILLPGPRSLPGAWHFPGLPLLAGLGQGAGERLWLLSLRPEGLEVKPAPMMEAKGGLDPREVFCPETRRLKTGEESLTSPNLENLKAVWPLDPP
# Method in brief: as §1
# [13] = target: T8, ETS2 (Homo sapiens, UniProt P15036 1-469); conditions: protein: recombinant; tags: N-terminal GST; dsDNA, one strand shown
# T8 sequence: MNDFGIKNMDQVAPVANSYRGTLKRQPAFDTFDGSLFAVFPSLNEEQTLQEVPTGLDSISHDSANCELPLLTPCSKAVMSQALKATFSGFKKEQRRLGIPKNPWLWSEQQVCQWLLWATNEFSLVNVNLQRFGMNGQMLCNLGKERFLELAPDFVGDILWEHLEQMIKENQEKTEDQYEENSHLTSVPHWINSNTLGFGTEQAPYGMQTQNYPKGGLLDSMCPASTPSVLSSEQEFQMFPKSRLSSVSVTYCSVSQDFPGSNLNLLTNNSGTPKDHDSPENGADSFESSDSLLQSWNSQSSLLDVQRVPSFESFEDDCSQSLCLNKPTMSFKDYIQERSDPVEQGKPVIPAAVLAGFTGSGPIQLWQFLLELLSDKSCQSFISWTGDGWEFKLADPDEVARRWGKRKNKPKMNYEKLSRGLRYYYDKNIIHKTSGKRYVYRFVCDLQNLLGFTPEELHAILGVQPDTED
# Method in brief: as §1
# [14] = target: T9, SPDEF (Homo sapiens, UniProt O95238 1-335); conditions: protein: recombinant; tags: N-terminal GST; dsDNA, one strand shown
# T9 sequence: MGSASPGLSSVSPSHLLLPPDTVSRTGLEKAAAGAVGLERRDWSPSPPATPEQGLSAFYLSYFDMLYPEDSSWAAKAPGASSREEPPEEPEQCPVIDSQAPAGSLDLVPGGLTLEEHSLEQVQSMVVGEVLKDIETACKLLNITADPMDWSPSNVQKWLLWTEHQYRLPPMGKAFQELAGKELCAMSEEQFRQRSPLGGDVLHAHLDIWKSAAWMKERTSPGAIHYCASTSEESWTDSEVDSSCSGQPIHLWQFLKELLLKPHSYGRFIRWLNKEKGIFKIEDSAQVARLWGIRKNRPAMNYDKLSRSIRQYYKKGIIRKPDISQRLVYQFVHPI
# Method in brief: as §1
# [15] = target: T10, ETV7 (Homo sapiens, UniProt Q9Y603 1-341); conditions: protein: recombinant; tags: N-terminal GST; dsDNA, one strand shown
# T10 sequence: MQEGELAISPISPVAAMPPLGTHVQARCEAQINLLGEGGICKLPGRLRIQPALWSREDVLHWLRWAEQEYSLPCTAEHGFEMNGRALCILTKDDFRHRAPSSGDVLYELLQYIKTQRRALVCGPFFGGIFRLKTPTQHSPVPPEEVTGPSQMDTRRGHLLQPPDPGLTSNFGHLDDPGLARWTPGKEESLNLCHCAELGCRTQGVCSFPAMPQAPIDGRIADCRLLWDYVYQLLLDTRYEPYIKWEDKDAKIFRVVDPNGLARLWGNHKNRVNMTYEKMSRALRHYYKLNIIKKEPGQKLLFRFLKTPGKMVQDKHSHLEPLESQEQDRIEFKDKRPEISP
# Method in brief: as §1
# [16] = target: T11, ELF5 (Homo sapiens, UniProt Q9UKW6-2 1-255); conditions: protein: recombinant; tags: N-terminal GST; dsDNA, one strand shown
# T11 sequence: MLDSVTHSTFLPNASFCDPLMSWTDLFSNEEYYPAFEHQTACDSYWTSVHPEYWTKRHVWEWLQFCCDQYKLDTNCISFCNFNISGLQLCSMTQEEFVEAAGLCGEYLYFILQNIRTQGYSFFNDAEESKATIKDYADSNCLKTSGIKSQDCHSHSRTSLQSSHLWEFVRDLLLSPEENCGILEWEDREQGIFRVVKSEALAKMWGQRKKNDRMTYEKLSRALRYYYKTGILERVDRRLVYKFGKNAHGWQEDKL
# Method in brief: as §1
# [17] = target: T12, ETV3 (Homo sapiens, UniProt P41162-2 1-143); conditions: protein: recombinant; tags: N-terminal GST; dsDNA, one strand shown
# T12 sequence: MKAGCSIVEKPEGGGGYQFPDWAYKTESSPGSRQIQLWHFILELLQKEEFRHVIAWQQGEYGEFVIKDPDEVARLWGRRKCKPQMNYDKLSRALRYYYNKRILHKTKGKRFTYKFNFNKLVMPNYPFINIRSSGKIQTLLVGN
# Method in brief: as §1
# [18] = target: ETV6 (Homo sapiens, UniProt P41212 1-452); conditions: protein: recombinant; tags: N-terminal GST; dsDNA, one strand shown
# Method in brief: as §1
# CRX, sequence (O43186 whole entry): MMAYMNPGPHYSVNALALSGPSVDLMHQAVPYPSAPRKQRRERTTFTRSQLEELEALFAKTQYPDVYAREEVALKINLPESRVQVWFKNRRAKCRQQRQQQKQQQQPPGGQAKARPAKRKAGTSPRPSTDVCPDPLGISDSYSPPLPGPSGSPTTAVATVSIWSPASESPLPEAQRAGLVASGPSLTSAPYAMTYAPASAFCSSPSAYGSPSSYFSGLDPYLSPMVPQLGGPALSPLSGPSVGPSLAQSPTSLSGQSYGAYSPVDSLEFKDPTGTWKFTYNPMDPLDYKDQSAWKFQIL
# ETV5, sequence (P41161 whole entry): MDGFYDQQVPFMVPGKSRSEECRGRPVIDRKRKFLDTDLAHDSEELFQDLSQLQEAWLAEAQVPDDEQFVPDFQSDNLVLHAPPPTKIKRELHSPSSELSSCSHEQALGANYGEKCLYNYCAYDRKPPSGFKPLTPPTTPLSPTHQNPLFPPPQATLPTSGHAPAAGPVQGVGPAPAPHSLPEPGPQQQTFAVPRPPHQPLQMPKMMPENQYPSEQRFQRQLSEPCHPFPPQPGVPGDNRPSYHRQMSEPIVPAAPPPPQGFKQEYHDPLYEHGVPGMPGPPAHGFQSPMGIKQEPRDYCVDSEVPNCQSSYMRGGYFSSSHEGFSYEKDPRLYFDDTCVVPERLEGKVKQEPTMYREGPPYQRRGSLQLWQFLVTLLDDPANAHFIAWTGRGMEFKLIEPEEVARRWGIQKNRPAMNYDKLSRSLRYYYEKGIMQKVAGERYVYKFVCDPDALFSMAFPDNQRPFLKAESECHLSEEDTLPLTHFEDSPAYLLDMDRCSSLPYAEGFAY
# ETV6, sequence (P41212 whole entry): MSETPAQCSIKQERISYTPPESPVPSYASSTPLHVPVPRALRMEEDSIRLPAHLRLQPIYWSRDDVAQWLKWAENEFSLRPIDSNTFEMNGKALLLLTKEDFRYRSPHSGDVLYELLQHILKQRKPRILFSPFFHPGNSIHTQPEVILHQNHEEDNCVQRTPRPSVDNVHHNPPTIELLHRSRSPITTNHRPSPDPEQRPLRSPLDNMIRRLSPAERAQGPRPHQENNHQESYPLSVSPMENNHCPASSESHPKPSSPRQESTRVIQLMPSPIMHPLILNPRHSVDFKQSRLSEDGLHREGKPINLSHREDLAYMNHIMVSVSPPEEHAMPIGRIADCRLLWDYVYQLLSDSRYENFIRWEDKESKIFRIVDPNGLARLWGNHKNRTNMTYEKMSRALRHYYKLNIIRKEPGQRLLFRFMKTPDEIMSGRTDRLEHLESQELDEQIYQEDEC
# HSF1, sequence (Q00613 whole entry): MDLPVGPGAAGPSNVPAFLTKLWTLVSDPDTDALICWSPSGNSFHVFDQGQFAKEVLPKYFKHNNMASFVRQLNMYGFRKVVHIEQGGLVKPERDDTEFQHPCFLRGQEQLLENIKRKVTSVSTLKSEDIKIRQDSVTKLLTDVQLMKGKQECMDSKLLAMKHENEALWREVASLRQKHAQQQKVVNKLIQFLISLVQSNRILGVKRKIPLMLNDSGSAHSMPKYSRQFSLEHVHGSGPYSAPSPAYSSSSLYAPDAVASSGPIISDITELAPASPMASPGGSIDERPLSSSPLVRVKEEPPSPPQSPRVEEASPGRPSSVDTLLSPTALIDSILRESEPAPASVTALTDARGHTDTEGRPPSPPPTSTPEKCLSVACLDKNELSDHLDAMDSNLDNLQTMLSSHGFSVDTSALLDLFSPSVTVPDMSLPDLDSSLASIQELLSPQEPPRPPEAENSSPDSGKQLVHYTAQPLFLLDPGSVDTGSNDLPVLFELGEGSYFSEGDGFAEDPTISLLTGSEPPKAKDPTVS
# ELF4, sequence (Q99607 whole entry): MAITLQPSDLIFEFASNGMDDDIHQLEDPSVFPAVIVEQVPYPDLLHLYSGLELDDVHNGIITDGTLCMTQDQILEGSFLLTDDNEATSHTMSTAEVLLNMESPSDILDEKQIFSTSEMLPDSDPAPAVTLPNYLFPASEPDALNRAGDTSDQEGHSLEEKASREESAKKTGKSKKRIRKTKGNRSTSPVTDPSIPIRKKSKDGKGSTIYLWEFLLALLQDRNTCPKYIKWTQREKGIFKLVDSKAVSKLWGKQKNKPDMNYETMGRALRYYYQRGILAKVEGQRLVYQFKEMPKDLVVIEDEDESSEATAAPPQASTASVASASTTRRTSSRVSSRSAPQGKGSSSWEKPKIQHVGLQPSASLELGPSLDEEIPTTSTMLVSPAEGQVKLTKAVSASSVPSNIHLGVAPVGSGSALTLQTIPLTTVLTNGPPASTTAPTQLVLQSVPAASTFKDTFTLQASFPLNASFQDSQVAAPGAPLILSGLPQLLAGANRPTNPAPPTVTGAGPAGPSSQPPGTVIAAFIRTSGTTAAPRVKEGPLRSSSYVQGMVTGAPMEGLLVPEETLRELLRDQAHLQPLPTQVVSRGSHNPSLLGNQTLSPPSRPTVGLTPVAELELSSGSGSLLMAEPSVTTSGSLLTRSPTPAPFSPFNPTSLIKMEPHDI
# ETV1, sequence (P50549 whole entry): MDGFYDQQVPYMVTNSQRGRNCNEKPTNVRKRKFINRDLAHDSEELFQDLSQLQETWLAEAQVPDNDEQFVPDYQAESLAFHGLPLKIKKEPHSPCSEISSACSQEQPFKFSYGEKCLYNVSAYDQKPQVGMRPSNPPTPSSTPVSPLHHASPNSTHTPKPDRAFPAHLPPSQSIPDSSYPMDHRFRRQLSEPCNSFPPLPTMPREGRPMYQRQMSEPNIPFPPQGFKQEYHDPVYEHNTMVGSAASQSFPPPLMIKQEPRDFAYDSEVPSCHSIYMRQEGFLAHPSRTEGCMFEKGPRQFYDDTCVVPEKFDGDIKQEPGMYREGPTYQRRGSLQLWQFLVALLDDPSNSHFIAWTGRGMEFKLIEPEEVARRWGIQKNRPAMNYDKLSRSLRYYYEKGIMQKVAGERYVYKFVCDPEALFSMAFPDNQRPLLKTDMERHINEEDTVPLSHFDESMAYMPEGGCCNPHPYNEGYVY
sequence,measurement,setting,value
TGCCTC,binding signal,[1],"1.32 fold enrichment (6-mer frequency, TF over GST control)"
same,binding signal,[2],"1.37 fold enrichment (6-mer frequency, TF over GST control)"
same,binding signal,[3],"1.14 fold enrichment (6-mer frequency, TF over GST control)"
same,binding signal,[4],"1.4 fold enrichment (6-mer frequency, TF over GST control)"
same,binding signal,[5],"1.34 fold enrichment (6-mer frequency, TF over GST control)"
same,binding signal,[6],"1.28 fold enrichment (6-mer frequency, TF over GST control)"
same,binding signal,[7],"1.3 fold enrichment (6-mer frequency, TF over GST control)"
same,binding signal,[8],"1.52 fold enrichment (6-mer frequency, TF over GST control)"
same,binding signal,[9],"1.06 fold enrichment (6-mer frequency, TF over GST control)"
same,binding signal,[10],"1.24 fold enrichment (6-mer frequency, TF over GST control)"
same,binding signal,[11],"1.4 fold enrichment (6-mer frequency, TF over GST control)"
same,binding signal,[12],"1.32 fold enrichment (6-mer frequency, TF over GST control)"
same,binding signal,[13],"1.22 fold enrichment (6-mer frequency, TF over GST control)"
same,binding signal,[14],"1.39 fold enrichment (6-mer frequency, TF over GST control)"
same,binding signal,[15],"1.35 fold enrichment (6-mer frequency, TF over GST control)"
same,binding signal,[16],"1.4 fold enrichment (6-mer frequency, TF over GST control)"
same,binding signal,[17],"1.39 fold enrichment (6-mer frequency, TF over GST control)"
same,binding signal,[18],"1.36 fold enrichment (6-mer frequency, TF over GST control)"
